Test systems include HCT-15 colon; HT29 colon; SNB-75 CNS; SNB-19 CNS; U251 CNS; PC-3 prostate; SK-MEL-5 melanoma; UACC-62 melanoma; LOX IMVI melanoma; SK-MEL-28 melanoma; SK-MEL-2 melanoma; EKVX NSCLC; SN12C renal; UO-31 renal; TK-10 renal; ACHN renal; CAKI-1 renal; CCRF-CEM leukemia; MOLT-4 leukemia.
What all share (assay): NCI-60 one-dose screen, 48 h (100 = growth as untreated, 0 = no growth, -100 = all killed)
Common to all, as to details: 10 µM unless noted

About 83,000 compounds went through this panel and 20% of them were active in at least one assay; those are over-represented in the sample as a whole.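 Values shown are percent growth following 48 h exposure of cells in 96-well plates to a single concentration of compound; below 10 was considered active.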 Unmarked numbers belong to inactive results. Active and inactive are the calls of the source.

Take `COc1ccc(OC)c(/C=C/[C@H]2O[C@@H](C)[C@H](O)[C@@H]2O)c1`: the growth is 103% in the experiment with HCT-15 colon; 104% in the experiment on HT29 colon; 90.2% in the experiment on SNB-75 CNS; 99.4% in the experiment on SNB-19 CNS; 94% in the experiment with U251 CNS; 106% in the experiment with PC-3 prostate. Moreover, the growth was 103% in the experiment with SK-MEL-5 melanoma; 100% with UACC-62 melanoma; 99.8% with LOX IMVI melanoma; 102% with SK-MEL-28 melanoma; 91.2% in the experiment on SK-MEL-2 melanoma; 107% in the experiment with EKVX NSCLC. For the same compound, the growth in the experiment with SN12C renal was 106%; in the experiment on UO-31 renal it was 91.5%; in the experiment with TK-10 renal, 95.7%; in the experiment on ACHN renal it was 106%; in the experiment with CAKI-1 renal it was 96.9%; in the experiment with CCRF-CEM leukemia it was 98.3%. The growth in the experiment with MOLT-4 leukemia was 93.2%.
As to `Fc1cc(C2=NNC(c3ccc[nH]3)C2)ccc1-n1ccc(C(F)(F)F)n1` (stereo not drawn), the growth in the experiment on HCT-15 colon was 94.1%; in the experiment on HT29 colon, 92.9%; in the experiment on SNB-75 CNS it was 87.7%; with SNB-19 CNS it was 91.2%; with U251 CNS, 77.6%; in the experiment on PC-3 prostate, 72.3%. The growth was 98% with SK-MEL-5 melanoma; 81.3% in the experiment on UACC-62 melanoma; 94.2% in the experiment with LOX IMVI melanoma; 104% in the experiment with SK-MEL-28 melanoma; 102% with SK-MEL-2 melanoma; 84.7% in the experiment on EKVX NSCLC. Moreover, the growth with SN12C renal was 85.6%; in the experiment with UO-31 renal, 52.1%; in the experiment with TK-10 renal, 117%; in the experiment on ACHN renal it was 91%; in the experiment on CAKI-1 renal, 66.5%; in the experiment on CCRF-CEM leukemia, 68.3%. The growth in the experiment on MOLT-4 leukemia is 77.5%.
For the compound `CCCCCCc1nc2nc(Cl)c(Cl)nc2[nH]1`, the growth in the experiment with HCT-15 colon was 57.2%; in the experiment on HT29 colon it was 77.3%; in the experiment on SNB-75 CNS, 53.2%; in the experiment on SNB-19 CNS, 65.6%; with U251 CNS, 49%; in the experiment with PC-3 prostate, 47.9%. Further, the growth with SK-MEL-5 melanoma was 16.2%; in the experiment on UACC-62 melanoma, 38.4%; in the experiment on LOX IMVI melanoma, 53.7%; in the experiment on SK-MEL-28 melanoma, 65.1%; with SK-MEL-2 melanoma, 63.4%; in the experiment with EKVX NSCLC, 52.6%. The growth with SN12C renal is 60.8%; in the experiment with UO-31 renal it was 52.6%; in the experiment on TK-10 renal it was 76.9%; with ACHN renal, 67.4%; in the experiment with CAKI-1 renal, 39.1%; with CCRF-CEM leukemia, 47.8%. Further, in the experiment on MOLT-4 leukemia, the growth is 49%.
For `NNC(=O)/C(=C\c1ccc([N+](=O)[O-])cc1)CC(=O)c1ccc(Cl)c(Cl)c1`, the growth with HCT-15 colon is 89.6%; with HT29 colon it was 88.4%; in the experiment on SNB-75 CNS it was 63.3%; in the experiment on SNB-19 CNS it was 89.6%; in the experiment on U251 CNS it was 91.8%; with PC-3 prostate it was 79.4%. The growth in the experiment on SK-MEL-5 melanoma is 93.6%; in the experiment on UACC-62 melanoma, 73.8%; with LOX IMVI melanoma, 71.3%; with SK-MEL-28 melanoma, 103%; in the experiment on SK-MEL-2 melanoma it was 95.7%; in the experiment on EKVX NSCLC, 69.5%. Also, the growth in the experiment on SN12C renal was 88%; in the experiment with UO-31 renal, 58.6%; with TK-10 renal it was 97.5%; in the experiment on ACHN renal, 91.1%; in the experiment on CAKI-1 renal, 66.8%; in the experiment with CCRF-CEM leukemia it was 80.9%. For the same compound, the growth in the experiment with MOLT-4 leukemia was 61.4%.
With `Cc1ccc(C(=O)Nc2ccccc2C(=O)N/N=C(\c2ccccc2)c2ccccn2)cc1`, the growth with HCT-15 colon is 29.1%; in the experiment on HT29 colon, 24.9%; in the experiment on SNB-75 CNS, 22.1%; in the experiment with SNB-19 CNS, 26.2%; in the experiment with U251 CNS, 22.6%; in the experiment on PC-3 prostate, 33.1%. Also, the growth in the experiment on SK-MEL-5 melanoma is -4.18% (active); in the experiment with UACC-62 melanoma, 5.33% (active); in the experiment with LOX IMVI melanoma, 5.79% (active); in the experiment on SK-MEL-28 melanoma, 32.4%; in the experiment on SK-MEL-2 melanoma, 41.4%; in the experiment on EKVX NSCLC, 13.1%. Also, the growth was 28.9% in the experiment on SN12C renal; 3.57% (active) in the experiment on UO-31 renal; 47.2% in the experiment on TK-10 renal; 15.1% in the experiment with ACHN renal; 10.5% in the experiment with CAKI-1 renal; 8.79% (active) with CCRF-CEM leukemia. Moreover, the growth with MOLT-4 leukemia is 15.8%.
As for `COc1ccc(-n2cc(-c3cc(OC)c(OC)c(OC)c3)n(C(C)=O)c2=O)cc1`, the growth was 94.9% with HCT-15 colon; 108% with HT29 colon; 69.5% in the experiment with SNB-75 CNS; 86.1% with SNB-19 CNS; 88.2% in the experiment with U251 CNS; 94% with PC-3 prostate. Also, the growth with SK-MEL-5 melanoma was 6.54% (active); with UACC-62 melanoma it was 84.1%; in the experiment with LOX IMVI melanoma it was 94%; with SK-MEL-28 melanoma, 115%; in the experiment with SK-MEL-2 melanoma, 93.2%; with EKVX NSCLC, 88%. In addition, the growth with SN12C renal was 93.4%; in the experiment with UO-31 renal, 77.2%; in the experiment with TK-10 renal, 105%; in the experiment with ACHN renal it was 97.7%; in the experiment on CAKI-1 renal, 53.7%; in the experiment on MOLT-4 leukemia, 103%.

These data come from PubChem BioAssay (NCI).
